# PMC7862700, “An all-to-all approach to the identification of sequence-specific readers for epigenetic DNA modifications on cytosine”
# Legend:
# Assay in all cases: DAPPL (digital affinity profiling via proximity ligation, sequencing); 10 mM Tris-HCl pH 7.5, 50 mM NaCl, 1 mM DTT, 4% glycerol, room temperature, 30 min; GST-TFs on glutathione beads, 16-mer random dsDNA library, 0.1% formaldehyde crosslink after washing; high values mean tight binding
# Conditions in all cases: protein: recombinant; tags: N-terminal GST; dsDNA, one strand shown
# FLI1 = biological target: T1, FLI1 (Homo sapiens, UniProt Q01543 1-452)
# T1 sequence: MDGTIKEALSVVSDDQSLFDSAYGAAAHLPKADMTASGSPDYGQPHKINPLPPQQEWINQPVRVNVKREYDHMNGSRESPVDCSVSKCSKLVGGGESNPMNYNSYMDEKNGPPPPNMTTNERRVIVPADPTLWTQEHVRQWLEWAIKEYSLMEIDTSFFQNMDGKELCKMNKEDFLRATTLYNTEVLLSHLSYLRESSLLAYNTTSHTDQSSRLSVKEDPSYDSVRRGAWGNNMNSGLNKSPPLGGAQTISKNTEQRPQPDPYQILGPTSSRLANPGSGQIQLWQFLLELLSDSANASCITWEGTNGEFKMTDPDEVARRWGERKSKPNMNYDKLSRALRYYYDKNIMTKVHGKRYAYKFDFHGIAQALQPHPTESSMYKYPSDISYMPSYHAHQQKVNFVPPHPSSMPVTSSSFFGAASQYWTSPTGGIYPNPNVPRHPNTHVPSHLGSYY
# Procedure, shortened: (§1)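 The binding signal reported is, for every hexamer, its read frequency for a factor over its read frequency for the tag-only sample. Reads came from pools of yeast-expressed, GST-fused human transcription factors on glutathione beads, barcoded with DNA and mixed with that sample, which were incubated with 200 nmole of a random double-stranded 16-mer DNA library in Tris/NaCl/DTT/glycerol buffer at room temperature for 30 min. After washing, the pools were crosslinked with 0.1% formaldehyde, proximity-ligated with BsaI/T4 ligase for 1 h at 37 °C, PCR-amplified and sequenced on an Illumina NextSeq500.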
# ELK1 = biological target: T2, ELK1 (Homo sapiens, UniProt P19419 1-428)
# T2 sequence: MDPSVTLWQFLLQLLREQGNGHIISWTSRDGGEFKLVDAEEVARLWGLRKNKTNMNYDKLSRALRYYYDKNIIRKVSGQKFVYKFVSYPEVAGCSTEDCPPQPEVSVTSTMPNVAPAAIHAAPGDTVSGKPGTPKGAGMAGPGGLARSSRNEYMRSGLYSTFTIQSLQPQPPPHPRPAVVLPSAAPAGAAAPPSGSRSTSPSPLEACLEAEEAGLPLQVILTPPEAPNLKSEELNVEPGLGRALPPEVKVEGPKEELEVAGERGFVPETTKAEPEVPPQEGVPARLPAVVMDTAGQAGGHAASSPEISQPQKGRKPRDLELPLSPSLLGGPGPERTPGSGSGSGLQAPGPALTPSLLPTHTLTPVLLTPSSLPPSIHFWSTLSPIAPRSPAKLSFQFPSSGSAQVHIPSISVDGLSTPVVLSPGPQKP
# Procedure, shortened: as §1
# GABPA = biological target: T3, GABPA (Homo sapiens, UniProt Q06546 1-454)
# T3 sequence: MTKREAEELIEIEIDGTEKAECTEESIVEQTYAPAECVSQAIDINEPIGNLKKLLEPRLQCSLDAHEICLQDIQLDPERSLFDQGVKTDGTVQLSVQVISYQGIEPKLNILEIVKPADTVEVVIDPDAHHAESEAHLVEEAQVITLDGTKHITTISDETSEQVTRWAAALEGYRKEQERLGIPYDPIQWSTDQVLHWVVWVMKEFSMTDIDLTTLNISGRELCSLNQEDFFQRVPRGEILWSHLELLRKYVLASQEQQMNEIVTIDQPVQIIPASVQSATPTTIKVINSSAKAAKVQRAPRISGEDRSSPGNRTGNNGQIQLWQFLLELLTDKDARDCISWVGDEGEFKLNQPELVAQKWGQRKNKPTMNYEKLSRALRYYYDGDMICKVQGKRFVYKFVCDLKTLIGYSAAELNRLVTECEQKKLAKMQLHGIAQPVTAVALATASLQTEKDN
# Procedure, shortened: as §1
# ERG = biological target: T4, ERG (Homo sapiens, UniProt P11308 1-479)
# T4 sequence: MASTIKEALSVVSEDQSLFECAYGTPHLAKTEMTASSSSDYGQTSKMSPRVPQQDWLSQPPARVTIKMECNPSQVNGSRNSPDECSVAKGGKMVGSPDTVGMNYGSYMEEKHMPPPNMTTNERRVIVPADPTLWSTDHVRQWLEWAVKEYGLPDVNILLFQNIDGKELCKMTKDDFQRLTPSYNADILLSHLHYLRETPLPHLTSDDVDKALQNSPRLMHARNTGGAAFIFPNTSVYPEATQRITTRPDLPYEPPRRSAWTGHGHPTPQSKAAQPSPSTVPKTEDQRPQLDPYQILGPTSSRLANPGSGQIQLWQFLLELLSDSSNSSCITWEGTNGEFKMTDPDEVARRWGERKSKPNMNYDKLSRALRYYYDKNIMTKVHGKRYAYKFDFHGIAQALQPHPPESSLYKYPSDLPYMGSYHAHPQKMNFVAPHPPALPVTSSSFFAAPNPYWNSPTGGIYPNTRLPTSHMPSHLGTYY
# Procedure, shortened: as §1
# ELF1 = ELF1 (Homo sapiens, UniProt P32519 1-619)
# Procedure, shortened: as §1
# EHF = biological target: T5, EHF (Homo sapiens, UniProt Q9NZC4 1-300)
# T5 sequence: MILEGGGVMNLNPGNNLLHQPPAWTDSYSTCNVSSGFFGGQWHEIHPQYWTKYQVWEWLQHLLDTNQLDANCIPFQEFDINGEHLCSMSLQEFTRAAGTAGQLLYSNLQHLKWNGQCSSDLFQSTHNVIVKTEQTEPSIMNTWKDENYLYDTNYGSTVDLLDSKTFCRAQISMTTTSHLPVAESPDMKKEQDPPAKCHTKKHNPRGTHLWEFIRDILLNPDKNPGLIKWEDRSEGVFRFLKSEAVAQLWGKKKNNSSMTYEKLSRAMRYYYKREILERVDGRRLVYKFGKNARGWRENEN
# Procedure, shortened: as §1
# SPI1 = SPI1 (Homo sapiens, UniProt P17947 1-270)
# Procedure, shortened: as §1
# SPIB = SPIB (Homo sapiens, UniProt Q01892 1-262)
# Procedure, shortened: as §1
# ELK3 = biological target: T6, ELK3 (Homo sapiens, UniProt P41970 1-407)
# T6 sequence: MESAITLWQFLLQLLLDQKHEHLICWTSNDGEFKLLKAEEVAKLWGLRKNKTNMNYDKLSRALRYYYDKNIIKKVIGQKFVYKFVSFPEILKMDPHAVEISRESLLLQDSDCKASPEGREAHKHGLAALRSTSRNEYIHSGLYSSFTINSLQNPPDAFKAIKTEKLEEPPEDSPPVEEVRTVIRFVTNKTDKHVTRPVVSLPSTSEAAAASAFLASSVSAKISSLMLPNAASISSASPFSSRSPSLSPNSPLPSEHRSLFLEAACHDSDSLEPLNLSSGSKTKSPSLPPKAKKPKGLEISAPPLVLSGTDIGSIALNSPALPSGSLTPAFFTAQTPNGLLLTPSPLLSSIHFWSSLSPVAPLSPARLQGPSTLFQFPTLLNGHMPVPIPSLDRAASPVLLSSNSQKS
# Procedure, shortened: as §1
# Chain of SPIB (Q01892 whole entry): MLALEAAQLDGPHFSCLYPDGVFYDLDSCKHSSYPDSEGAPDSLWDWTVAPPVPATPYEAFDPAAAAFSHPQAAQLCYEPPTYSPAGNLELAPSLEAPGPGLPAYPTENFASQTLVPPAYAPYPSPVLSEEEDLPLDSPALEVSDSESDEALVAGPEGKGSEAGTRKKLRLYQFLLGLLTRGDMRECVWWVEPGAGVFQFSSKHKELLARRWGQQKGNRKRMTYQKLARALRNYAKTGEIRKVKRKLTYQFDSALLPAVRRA
# Chain of ELF1 (P32519 whole entry): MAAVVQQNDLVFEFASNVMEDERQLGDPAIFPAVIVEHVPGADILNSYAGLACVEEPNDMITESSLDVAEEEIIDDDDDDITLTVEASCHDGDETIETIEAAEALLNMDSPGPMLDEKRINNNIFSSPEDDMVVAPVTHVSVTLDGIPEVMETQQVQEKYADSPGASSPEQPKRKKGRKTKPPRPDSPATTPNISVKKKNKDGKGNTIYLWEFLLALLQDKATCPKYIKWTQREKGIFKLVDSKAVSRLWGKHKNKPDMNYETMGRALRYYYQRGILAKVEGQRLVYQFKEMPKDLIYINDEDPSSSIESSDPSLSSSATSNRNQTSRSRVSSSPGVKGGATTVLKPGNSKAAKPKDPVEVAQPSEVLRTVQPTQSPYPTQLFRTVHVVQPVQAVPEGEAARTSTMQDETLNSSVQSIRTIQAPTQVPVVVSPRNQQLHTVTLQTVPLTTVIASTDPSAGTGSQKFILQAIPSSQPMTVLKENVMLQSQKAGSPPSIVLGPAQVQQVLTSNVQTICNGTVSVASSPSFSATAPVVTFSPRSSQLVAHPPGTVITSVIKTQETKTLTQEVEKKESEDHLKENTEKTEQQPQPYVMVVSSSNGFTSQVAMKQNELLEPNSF
Sequence,binding signal (FLI1),binding signal (ELK1),binding signal (GABPA),binding signal (ERG),binding signal (ELF1),binding signal (EHF),binding signal (SPI1),binding signal (SPIB),binding signal (ELK3)
CTAATA,"1.21 fold enrichment (6-mer frequency, TF over GST control)","1.15 fold enrichment (6-mer frequency, TF over GST control)","1.13 fold enrichment (6-mer frequency, TF over GST control)","1.17 fold enrichment (6-mer frequency, TF over GST control)","1.19 fold enrichment (6-mer frequency, TF over GST control)","1.25 fold enrichment (6-mer frequency, TF over GST control)","1.24 fold enrichment (6-mer frequency, TF over GST control)","1.17 fold enrichment (6-mer frequency, TF over GST control)","1.06 fold enrichment (6-mer frequency, TF over GST control)"
CCCGCT,"1.38 fold enrichment (6-mer frequency, TF over GST control)","1.31 fold enrichment (6-mer frequency, TF over GST control)","1.34 fold enrichment (6-mer frequency, TF over GST control)","1.3 fold enrichment (6-mer frequency, TF over GST control)","1.44 fold enrichment (6-mer frequency, TF over GST control)","1.48 fold enrichment (6-mer frequency, TF over GST control)","1.37 fold enrichment (6-mer frequency, TF over GST control)","1.35 fold enrichment (6-mer frequency, TF over GST control)","1.35 fold enrichment (6-mer frequency, TF over GST control)"
GTGCTT,"1.21 fold enrichment (6-mer frequency, TF over GST control)","1.36 fold enrichment (6-mer frequency, TF over GST control)","1.3 fold enrichment (6-mer frequency, TF over GST control)","1.38 fold enrichment (6-mer frequency, TF over GST control)","1.2 fold enrichment (6-mer frequency, TF over GST control)","1.24 fold enrichment (6-mer frequency, TF over GST control)","1.33 fold enrichment (6-mer frequency, TF over GST control)","1.24 fold enrichment (6-mer frequency, TF over GST control)","1.4 fold enrichment (6-mer frequency, TF over GST control)"
CTTCAC,"1.47 fold enrichment (6-mer frequency, TF over GST control)","1.42 fold enrichment (6-mer frequency, TF over GST control)","1.38 fold enrichment (6-mer frequency, TF over GST control)","1.45 fold enrichment (6-mer frequency, TF over GST control)","1.45 fold enrichment (6-mer frequency, TF over GST control)","1.41 fold enrichment (6-mer frequency, TF over GST control)","1.37 fold enrichment (6-mer frequency, TF over GST control)","1.41 fold enrichment (6-mer frequency, TF over GST control)","1.38 fold enrichment (6-mer frequency, TF over GST control)"
ATGAAA,"1.11 fold enrichment (6-mer frequency, TF over GST control)","1.17 fold enrichment (6-mer frequency, TF over GST control)","1.16 fold enrichment (6-mer frequency, TF over GST control)","1.17 fold enrichment (6-mer frequency, TF over GST control)","1.2 fold enrichment (6-mer frequency, TF over GST control)","1.16 fold enrichment (6-mer frequency, TF over GST control)","1.2 fold enrichment (6-mer frequency, TF over GST control)","1.15 fold enrichment (6-mer frequency, TF over GST control)","1.06 fold enrichment (6-mer frequency, TF over GST control)"
TACGCT,"1.3 fold enrichment (6-mer frequency, TF over GST control)","1.26 fold enrichment (6-mer frequency, TF over GST control)","1.4 fold enrichment (6-mer frequency, TF over GST control)","1.34 fold enrichment (6-mer frequency, TF over GST control)","1.34 fold enrichment (6-mer frequency, TF over GST control)","1.25 fold enrichment (6-mer frequency, TF over GST control)","1.31 fold enrichment (6-mer frequency, TF over GST control)","1.18 fold enrichment (6-mer frequency, TF over GST control)","1.36 fold enrichment (6-mer frequency, TF over GST control)"
TTGACT,"1.19 fold enrichment (6-mer frequency, TF over GST control)","1.19 fold enrichment (6-mer frequency, TF over GST control)","1.15 fold enrichment (6-mer frequency, TF over GST control)","1.18 fold enrichment (6-mer frequency, TF over GST control)","1.15 fold enrichment (6-mer frequency, TF over GST control)","1.06 fold enrichment (6-mer frequency, TF over GST control)","1.19 fold enrichment (6-mer frequency, TF over GST control)","1.18 fold enrichment (6-mer frequency, TF over GST control)","1.03 fold enrichment (6-mer frequency, TF over GST control)"
